# From the supplement of paper PMC6411743
# ± gives the standard deviation of the averaged measurements. About 5,400 targets were measured; listed, in parts, are those with the largest changes and a random draw of the rest.
# Compound: Nc1nc2c(ncn2[C@@H]2O[C@H](COP(=O)(O)OP(=O)(O)OP(=O)(O)O)[C@@H](O)[C@H]2O)c(=O)[nH]1 [guanosine triphosphate]
# Experiment: NP40-soluble protein abundance relative to vehicle (solubility fold change) (ratio); higher = more soluble protein in presence of GTP
# How it was run: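 Crude Jurkat lysate, prepared by Dounce homogenisation, was exposed to eight concentrations from 0.1 to 10 mM for 10 min at room temperature and then 3 min at 37 °C. Solubilisation used 0.8% NP40 with benzonase for 60 min at 4 °C, followed by ultracentrifugation and TMT labelling of the supernatant for LC-MS/MS. After vsn normalisation of intensities, each value is the fold change against the detergent-processed vehicle within each replicate, across three independent experiments.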
# Sequence of UniProt Q9HCD5 (Q9HCD5 whole entry): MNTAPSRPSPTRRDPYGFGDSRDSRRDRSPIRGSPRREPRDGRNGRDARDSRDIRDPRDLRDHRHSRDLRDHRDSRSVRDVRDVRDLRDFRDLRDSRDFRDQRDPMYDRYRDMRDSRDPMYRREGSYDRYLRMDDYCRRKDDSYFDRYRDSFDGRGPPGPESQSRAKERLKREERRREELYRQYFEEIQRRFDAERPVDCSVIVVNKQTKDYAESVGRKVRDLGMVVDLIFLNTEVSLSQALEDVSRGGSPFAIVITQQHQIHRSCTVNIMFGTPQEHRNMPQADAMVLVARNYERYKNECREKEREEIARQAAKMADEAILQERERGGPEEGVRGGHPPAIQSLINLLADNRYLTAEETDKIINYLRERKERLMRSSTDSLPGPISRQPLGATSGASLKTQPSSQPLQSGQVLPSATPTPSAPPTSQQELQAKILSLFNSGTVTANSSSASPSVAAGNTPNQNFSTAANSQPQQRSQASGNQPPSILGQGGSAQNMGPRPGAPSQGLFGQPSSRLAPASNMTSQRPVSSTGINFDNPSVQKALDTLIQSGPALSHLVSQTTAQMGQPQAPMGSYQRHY
# Sequence of UniProt Q96I99 (Q96I99 whole entry): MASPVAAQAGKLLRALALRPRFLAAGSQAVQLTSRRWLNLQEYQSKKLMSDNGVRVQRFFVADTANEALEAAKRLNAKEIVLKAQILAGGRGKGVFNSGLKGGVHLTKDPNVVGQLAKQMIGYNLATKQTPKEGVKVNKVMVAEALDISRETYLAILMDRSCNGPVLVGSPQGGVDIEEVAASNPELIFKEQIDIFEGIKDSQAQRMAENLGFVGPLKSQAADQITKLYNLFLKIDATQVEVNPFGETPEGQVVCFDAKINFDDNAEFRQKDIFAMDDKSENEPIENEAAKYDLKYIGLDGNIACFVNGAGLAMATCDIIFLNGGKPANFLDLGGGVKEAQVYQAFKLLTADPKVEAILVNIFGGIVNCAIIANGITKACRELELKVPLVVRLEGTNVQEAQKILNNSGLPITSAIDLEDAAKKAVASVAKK
# Sequence of UniProt Q96B97 (Q96B97 whole entry): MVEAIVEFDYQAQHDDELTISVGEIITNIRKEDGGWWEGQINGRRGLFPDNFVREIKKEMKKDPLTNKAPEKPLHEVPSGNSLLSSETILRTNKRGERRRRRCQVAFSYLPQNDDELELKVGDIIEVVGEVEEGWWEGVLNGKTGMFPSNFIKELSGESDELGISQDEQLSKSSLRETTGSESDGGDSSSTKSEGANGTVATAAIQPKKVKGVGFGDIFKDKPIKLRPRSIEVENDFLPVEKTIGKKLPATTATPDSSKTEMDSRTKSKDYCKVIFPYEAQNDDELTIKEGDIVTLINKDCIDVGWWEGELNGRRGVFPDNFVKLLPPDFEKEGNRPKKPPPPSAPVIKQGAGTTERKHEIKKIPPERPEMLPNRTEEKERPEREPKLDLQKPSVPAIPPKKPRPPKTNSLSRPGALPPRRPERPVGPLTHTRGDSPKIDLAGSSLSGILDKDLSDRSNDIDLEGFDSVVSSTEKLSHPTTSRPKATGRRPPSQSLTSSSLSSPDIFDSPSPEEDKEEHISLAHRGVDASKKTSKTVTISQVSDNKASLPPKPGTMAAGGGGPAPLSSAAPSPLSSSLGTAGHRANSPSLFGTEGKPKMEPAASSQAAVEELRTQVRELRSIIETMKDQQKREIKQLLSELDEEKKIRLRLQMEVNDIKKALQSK
# Sequence of UniProt Q9NQS7 (Q9NQS7 whole entry): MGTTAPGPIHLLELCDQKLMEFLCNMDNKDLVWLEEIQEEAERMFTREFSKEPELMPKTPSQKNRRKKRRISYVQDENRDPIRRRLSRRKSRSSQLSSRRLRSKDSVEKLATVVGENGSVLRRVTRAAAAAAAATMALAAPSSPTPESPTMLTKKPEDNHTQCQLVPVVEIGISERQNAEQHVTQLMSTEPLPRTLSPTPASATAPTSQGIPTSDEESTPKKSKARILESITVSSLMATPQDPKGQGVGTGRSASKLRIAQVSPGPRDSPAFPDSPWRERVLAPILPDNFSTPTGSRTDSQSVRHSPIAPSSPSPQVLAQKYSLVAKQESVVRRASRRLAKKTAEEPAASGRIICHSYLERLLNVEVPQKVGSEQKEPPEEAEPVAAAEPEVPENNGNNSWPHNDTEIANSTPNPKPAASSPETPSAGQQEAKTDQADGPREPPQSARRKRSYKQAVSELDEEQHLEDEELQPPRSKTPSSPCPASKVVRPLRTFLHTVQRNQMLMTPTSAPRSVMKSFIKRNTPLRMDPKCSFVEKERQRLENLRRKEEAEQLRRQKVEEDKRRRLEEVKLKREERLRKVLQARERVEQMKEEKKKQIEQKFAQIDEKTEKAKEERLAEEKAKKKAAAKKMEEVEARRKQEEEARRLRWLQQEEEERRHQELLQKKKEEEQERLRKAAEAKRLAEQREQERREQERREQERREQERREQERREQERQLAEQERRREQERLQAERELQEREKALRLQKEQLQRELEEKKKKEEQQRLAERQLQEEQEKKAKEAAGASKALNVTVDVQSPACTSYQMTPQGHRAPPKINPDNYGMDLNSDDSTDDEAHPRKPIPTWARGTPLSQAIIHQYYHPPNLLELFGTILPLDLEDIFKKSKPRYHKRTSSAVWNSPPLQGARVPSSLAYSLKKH
# Sequence of UniProt Q9UQN3 (Q9UQN3 whole entry): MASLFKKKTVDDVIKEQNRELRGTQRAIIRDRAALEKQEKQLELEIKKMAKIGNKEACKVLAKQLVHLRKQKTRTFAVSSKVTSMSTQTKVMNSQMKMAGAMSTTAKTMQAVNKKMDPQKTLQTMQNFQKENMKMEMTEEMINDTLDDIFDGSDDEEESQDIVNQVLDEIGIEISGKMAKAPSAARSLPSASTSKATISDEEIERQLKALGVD
# Sequence of UniProt Q9HA47 (Q9HA47 whole entry): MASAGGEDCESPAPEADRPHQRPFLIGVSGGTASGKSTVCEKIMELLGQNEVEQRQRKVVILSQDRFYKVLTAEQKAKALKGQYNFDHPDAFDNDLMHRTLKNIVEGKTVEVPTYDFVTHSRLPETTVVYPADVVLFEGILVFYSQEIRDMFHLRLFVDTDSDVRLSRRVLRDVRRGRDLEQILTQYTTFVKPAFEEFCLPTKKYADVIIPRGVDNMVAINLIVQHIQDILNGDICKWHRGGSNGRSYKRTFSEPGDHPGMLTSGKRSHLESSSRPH
# Sequence of UniProt Q9H0D6 (Q9H0D6 whole entry): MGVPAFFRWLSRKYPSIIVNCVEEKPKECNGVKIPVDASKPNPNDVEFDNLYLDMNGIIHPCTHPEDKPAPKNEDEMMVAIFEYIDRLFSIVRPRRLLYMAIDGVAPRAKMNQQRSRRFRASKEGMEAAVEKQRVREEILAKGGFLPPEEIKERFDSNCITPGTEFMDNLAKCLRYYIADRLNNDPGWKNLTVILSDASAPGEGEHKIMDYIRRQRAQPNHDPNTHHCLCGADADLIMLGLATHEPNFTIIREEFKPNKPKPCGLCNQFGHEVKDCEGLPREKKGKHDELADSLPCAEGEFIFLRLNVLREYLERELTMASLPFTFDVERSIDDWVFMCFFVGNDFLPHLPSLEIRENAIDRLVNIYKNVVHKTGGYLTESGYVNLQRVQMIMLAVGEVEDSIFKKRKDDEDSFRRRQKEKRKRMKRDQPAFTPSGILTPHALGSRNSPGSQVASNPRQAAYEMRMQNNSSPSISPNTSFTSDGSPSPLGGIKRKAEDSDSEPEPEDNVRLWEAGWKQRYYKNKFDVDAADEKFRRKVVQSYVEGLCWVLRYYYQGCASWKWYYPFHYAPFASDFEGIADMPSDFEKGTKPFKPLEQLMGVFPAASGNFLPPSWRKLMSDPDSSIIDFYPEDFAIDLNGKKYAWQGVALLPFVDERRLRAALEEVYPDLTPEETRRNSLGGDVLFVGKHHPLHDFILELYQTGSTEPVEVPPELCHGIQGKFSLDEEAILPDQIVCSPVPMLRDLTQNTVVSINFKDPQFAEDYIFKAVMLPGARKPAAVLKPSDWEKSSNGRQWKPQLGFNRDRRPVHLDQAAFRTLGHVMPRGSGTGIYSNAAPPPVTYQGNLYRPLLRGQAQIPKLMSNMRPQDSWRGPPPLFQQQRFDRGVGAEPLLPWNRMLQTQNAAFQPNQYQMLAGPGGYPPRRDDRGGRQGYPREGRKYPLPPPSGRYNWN
# Sequence of UniProt Q9Y508 (Q9Y508 whole entry): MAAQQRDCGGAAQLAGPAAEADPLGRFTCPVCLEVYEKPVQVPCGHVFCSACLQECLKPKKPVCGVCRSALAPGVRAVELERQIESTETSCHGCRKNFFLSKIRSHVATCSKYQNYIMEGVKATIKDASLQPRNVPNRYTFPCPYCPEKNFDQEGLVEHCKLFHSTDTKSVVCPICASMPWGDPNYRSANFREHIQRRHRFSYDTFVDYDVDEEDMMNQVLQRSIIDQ
# Sequence of UniProt Q969H8 (Q969H8 whole entry): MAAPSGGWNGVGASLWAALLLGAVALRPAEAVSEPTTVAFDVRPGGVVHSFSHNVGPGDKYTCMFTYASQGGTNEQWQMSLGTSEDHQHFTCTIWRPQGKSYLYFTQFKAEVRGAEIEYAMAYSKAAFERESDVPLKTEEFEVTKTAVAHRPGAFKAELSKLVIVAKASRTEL
# Sequence of UniProt Q96EM0 (Q96EM0 whole entry): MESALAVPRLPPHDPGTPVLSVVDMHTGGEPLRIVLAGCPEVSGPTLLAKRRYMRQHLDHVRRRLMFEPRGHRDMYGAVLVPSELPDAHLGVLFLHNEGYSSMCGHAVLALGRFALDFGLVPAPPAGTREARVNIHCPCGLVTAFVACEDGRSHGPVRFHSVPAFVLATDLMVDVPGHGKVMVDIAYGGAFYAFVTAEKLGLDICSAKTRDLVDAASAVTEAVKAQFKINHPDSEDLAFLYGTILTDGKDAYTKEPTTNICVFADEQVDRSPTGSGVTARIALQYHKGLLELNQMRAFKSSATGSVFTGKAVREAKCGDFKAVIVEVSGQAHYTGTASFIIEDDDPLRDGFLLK
# Sequence of UniProt Q9Y333 (Q9Y333 whole entry): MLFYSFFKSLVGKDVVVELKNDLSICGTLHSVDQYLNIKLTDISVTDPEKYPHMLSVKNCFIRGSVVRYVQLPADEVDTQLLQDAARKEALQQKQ
Target,NP40-soluble protein abundance (concentration: 0.1mM),NP40-soluble protein abundance (concentration: 0.5mM),NP40-soluble protein abundance (concentration: 1mM),NP40-soluble protein abundance (concentration: 2mM),NP40-soluble protein abundance (concentration: 4mM),NP40-soluble protein abundance (concentration: 6mM),NP40-soluble protein abundance (concentration: 8mM),NP40-soluble protein abundance (concentration: 10mM)
UniProt Q9Y4P8|Q9Y4P8-4|Q9Y4P8-6,1.04 ± 0.11,1.01 ± 0.028,0.976 ± 0.11,0.961 ± 0.1,0.959 ± 0.1,0.959 ± 0.053,0.954 ± 0.042,0.896 ± 0.021
FAM120C (UniProt Q9NX05),1 ± 0.021,1.04 ± 0.017,1.04 ± 0.036,1.09 ± 0.065,1.12 ± 0.068,1.18 ± 0.077,1.25 ± 0.08,1.25 ± 0.061
UniProt Q9HA47|Q9HA47-3|Q9HA47-4,1.01 ± 0.02,0.946 ± 0.037,1.05 ± 0.1,0.966 ± 0.056,0.98 ± 0.1,0.987 ± 0.034,0.983 ± 0.12,0.958 ± 0.024
RAB21 (UniProt Q9UL25),0.998 ± 0.058,0.967 ± 0.036,0.87 ± 0.016,0.862 ± 0.011,0.837 ± 0.029,0.84 ± 0.039,0.812 ± 0.048,0.813 ± 0.093
UniProt Q9H944|B7ZBQ3,1 ± 0.046,1.01 ± 0.05,0.928 ± 0.034,0.984 ± 0.019,0.976 ± 0.025,0.986 ± 0.029,0.9381 ± 0.0083,0.934 ± 0.029
UniProt Q9NVK5|Q9NVK5-2,0.987 ± 0.072,0.945 ± 0.1,1.16 ± 0.17,1.11 ± 0.086,1.13 ± 0.1,1.19 ± 0.092,1.28 ± 0.17,1.27 ± 0.2
UniProt Q9H832|Q9H832-2,1.04 ± 0.06,0.987 ± 0.061,0.9687 ± 0.0042,1.12 ± 0.056,0.927 ± 0.013,0.934 ± 0.043,0.91 ± 0.034,0.963 ± 0.064
UniProt Q9UMX0|Q9UMX0-2,0.999 ± 0.07,0.998 ± 0.015,1.09 ± 0.11,1.02 ± 0.032,1.012 ± 0.0015,0.994 ± 0.039,1.02 ± 0.053,1.01 ± 0.039
UniProt Q96B97|Q96B97-2,0.941 ± 0.12,0.938 ± 0.1,0.962 ± 0.1,0.943 ± 0.13,0.949 ± 0.1,0.935 ± 0.098,0.982 ± 0.11,0.966 ± 0.12
UniProt Q9UJX6|Q9UJX6-2,1.3 ± 0.28,1.33 ± 0.37,1.18 ± 0.28,1.26 ± 0.47,1.3 ± 0.37,1.25 ± 0.46,1.12 ± 0.31,1.22 ± 0.48
UniProt Q9H8M2|Q9H8M2-3|Q9H8M2-6,0.966 ± 0.054,1.05 ± 0.13,1.03 ± 0.085,0.995 ± 0.033,1.04 ± 0.11,1.13 ± 0.12,1.11 ± 0.029,1.09 ± 0.04
X5CMH5 (UniProt Q03519),1.09 ± 0.036,1.08 ± 0.054,0.978 ± 0.028,1.01 ± 0.085,0.976 ± 0.063,0.951 ± 0.051,0.934 ± 0.015,0.918 ± 0.065
UniProt Q96ES7,1.21 ± 0.22,1.12 ± 0.13,1.25 ± 0.19,1.14 ± 0.12,1.26 ± 0.11,1.17 ± 0.11,1.38 ± 0.32,1.12 ± 0.096
WDR3 (UniProt Q9UNX4),1.12 ± 0.08,1.15 ± 0.098,1.13 ± 0.061,1.42 ± 0.13,1.81 ± 0.16,1.98 ± 0.2,2.04 ± 0.12,1.974 ± 0.012
UniProt Q9NS23|Q9NS23-2|Q9NS23-3|Q9NS23-4|Q9NS23-5,0.978 ± 0.032,1.03 ± 0.098,1.04 ± 0.051,1.04 ± 0.058,1.05 ± 0.09,1.01 ± 0.022,0.971 ± 0.056,0.968 ± 0.11
UniProt Q9BTY7,0.967 ± 0.086,0.856 ± 0.056,1.07 ± 0.088,1.05 ± 0.033,1.03 ± 0.082,0.998 ± 0.049,0.924 ± 0.18,1.03 ± 0.14
RNF114 (UniProt Q9Y508),0.95 ± 0.011,0.967 ± 0.032,0.924 ± 0.041,0.91 ± 0.068,0.895 ± 0.057,0.897 ± 0.056,0.876 ± 0.072,0.888 ± 0.084
UniProt Q969H8,0.971 ± 0.023,0.949 ± 0.034,0.884 ± 0.026,0.85 ± 0.019,0.834 ± 0.05,0.853 ± 0.057,0.8 ± 0.046,0.764 ± 0.085
UniProt Q96EM0,0.976 ± 0.19,0.971 ± 0.15,0.869 ± 0.093,0.892 ± 0.11,1.02 ± 0.026,0.929 ± 0.095,0.85 ± 0.16,0.895 ± 0.085
XRN2 (UniProt Q9H0D6),0.993 ± 0.025,0.995 ± 0.027,0.974 ± 0.017,0.977 ± 0.027,0.985 ± 0.018,0.986 ± 0.027,1 ± 0.039,0.982 ± 0.028
DDX49 (UniProt Q9Y6V7),1.02 ± 0.056,1.01 ± 0.047,1.03 ± 0.026,1.05 ± 0.072,1.12 ± 0.037,1.19 ± 0.022,1.26 ± 0.076,1.21 ± 0.077
SUCLG2 (UniProt Q96I99),0.959 ± 0.049,0.966 ± 0.053,0.933 ± 0.043,0.901 ± 0.06,0.889 ± 0.059,0.889 ± 0.052,0.886 ± 0.048,0.871 ± 0.068
CHMP2B (UniProt Q9UQN3),0.905 ± 0.051,0.909 ± 0.092,0.989 ± 0.079,0.931 ± 0.15,0.938 ± 0.12,0.967 ± 0.14,0.953 ± 0.085,0.932 ± 0.11
NCOA5 (UniProt Q9HCD5),1.03 ± 0.053,1 ± 0.028,1.084 ± 0.0085,1.22 ± 0.043,1.58 ± 0.053,1.81 ± 0.059,2.15 ± 0.18,2.4 ± 0.19
UniProt Q9NQS7|Q9NQS7-2,1.16 ± 0.11,1.2 ± 0.24,1.31 ± 0.089,1.28 ± 0.14,1.49 ± 0.21,1.6 ± 0.17,1.72 ± 0.11,1.97 ± 0.29
UniProt Q96BY9|H0YAZ1,1.08 ± 0.15,1.08 ± 0.064,1.09 ± 0.15,1.1 ± 0.094,1.03 ± 0.11,1.01 ± 0.1,1.05 ± 0.19,1.07 ± 0.22
NUDC (UniProt Q9Y266),0.924 ± 0.044,0.938 ± 0.06,0.931 ± 0.058,0.88 ± 0.077,0.852 ± 0.063,0.893 ± 0.076,0.885 ± 0.056,0.872 ± 0.069
GPKOW (UniProt Q92917),0.974 ± 0.07,0.995 ± 0.067,1.02 ± 0.077,0.975 ± 0.086,0.968 ± 0.071,0.99 ± 0.059,0.998 ± 0.057,1.01 ± 0.088
UniProt Q9Y333,0.946 ± 0.08,0.98 ± 0.11,0.973 ± 0.091,0.939 ± 0.1,0.887 ± 0.12,0.989 ± 0.13,0.962 ± 0.089,0.963 ± 0.059
